Experimental data: PubChem BioAssay (NCATS)
Records with an inconclusive call do not appear. A call without a number means that no potency is given here. Activity calls are given as the source filed them. Unless noted, calls follow the shape of the dose curve; as a rule, active = well fitted curve in the direction sought with a large enough effect; inconclusive = small, poorly fitted or top-dose-only effect, or another doubt; inactive = no such curve, though single readings can be large; an effect the other way counts as inactive or inconclusive.

Experiments:
[1] = AP1 Signaling Pathway (AID 357; active = well fitted curve in either direction with a large enough effect, not every such curve was filed as active;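 also: ME-180 reporter cells stimulated with EGF at its EC50 level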)
Procedure, shortened: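 First, ME-180 AP-1-bla cells were cultured overnight at 37 °C in low-serum Opti-MEM. Next, titrated compounds with EC50 EGF were incubated 5 hours. Finally, CCF4 was added for 2.5 hours and the 460/530 nm ratio recorded.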

[2] = NFAT Signaling Pathway (AID 444; active = well fitted curve in either direction with a large enough effect, not every such curve was filed as active;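 also: carbachol stimulus at about its EC50 of 1 µM final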); details: Jurkat NFAT-bla M1, carbachol, beta-lactamase ratio, 5 h; at 17.2 µM (top of the series) unless noted
Procedure, shortened: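 Read-out: CCF4 FRET ratio (460 nm/530 nm) after 1 h RT dye loading, used for %activity and AC50 from titration series. Cells: Jurkat NFAT-β-lactamase/M1 line, treated with compound plus 1 uM carbachol for 5 h, 37 °C.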

[3] = Stat Signaling Pathway (AID 446; active = well fitted curve in either direction with a large enough effect, not every such curve was filed as active;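 also: ME-180 cervical cancer cells given 40 pM IL-6 alongside compound; SIE-controlled beta-lactamase reporter measured as 460/530 nm FRET emission ratio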)
Procedure, shortened: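 Normalization used AC90 stimulation (300 pM IL-6) and AC90 inhibition (125 nM pan-JAK inhibitor at 40 pM IL-6). The underlying signal is SIE-driven beta-lactamase in ME-180 cells after 5 h IL-6 exposure with compound.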

[4] = target: Glucocorticoid receptor (Homo sapiens) (UniProt P04150); assay: GR-GFP Redistribution (AID 450;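 active = compounds whose dose series gives a full or clear partial fitted curve of increased nuclear translocation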; also: potency is read from the fitted curve at half-maximal effect); details: U2OS GR-GFP nuclear translocation, laser cytometry, 2 h
[5] = target: Glucocorticoid receptor (Homo sapiens) (UniProt P04150); assay: GR-EFC Redistribution (AID 451; calls by dose curve; also: potency is read from the fitted curve at half-maximal effect); details: CHO-K1 GR-EFC translocation, beta-gal luminescence, 2 h
Procedure, shortened: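 Translocation of GR-ED fusion to nuclear EA restores b-gal, read by luminescence after 1 h room-temperature detection. Engineered CHO-K1 biosensor cells, 1,000/well, exposed 2 h at 37 C to titrations up to 46 uM final.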

[6] = target: Mitogen-activated protein kinase 10 (Mus musculus) (UniProt Q61831); assay: JNK3 AlphaScreen Assay (AID 530; active = well fitted curve in either direction with a large enough effect, not every such curve was filed as active;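 also: kinase came from lysate of stimulated human HepG2 cells; signal reports phosphorylation of biotinylated GST-cJun 1-79 at Ser73 with 10 µM ATP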)
Procedure, shortened: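 qHTS titrations with 15 min compound pre-incubation before adding ATP (10 uM final). Read-out: AlphaScreen of Ser73-phosphorylated biotin-GST-cJun using HepG2 lysate JNK3 activated by IL-1β and TNFα.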

[7] = target: 3',5'-cyclic-AMP phosphodiesterase 4B (Homo sapiens) (UniProt Q07343); assay: qHTS Assay for Inhibitors of PDE-IV (AID 607; active = well fitted activation curve with a large enough effect in the main read-out, with a control signal flat, not every such curve was filed as active)
Procedure, shortened: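 HEK293 ACTOne cells with CNG channel (1000/well), endogenous PDE4; membrane potential dye, compounds up to 22.9 uM final. Fluorescence Ex 535/Em 590; RO 20-1724 (100 uM final) as reference.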

[8] = qHTS Assay for Lipid Storage Modulators (AID 1519; calls by dose curve); details: Drosophila S3 cells, BODIPY lipid droplet/cell ratio, laser cytometry, cells loaded with oleic acid; for activity change, negative = inhibition: at 25.7 µM (top of the series)
Procedure, shortened: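 Cells seeded at 5,000 per well were treated with compounds over a concentration series and loaded with oleic acid (400 uM, as added). Lipid droplet fluorescence (488 nm excitation, 500-530 nm channel) was read by laser-scanning cytometry and normalized to 20 uM Triacsin C.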

[9] = target: Ubiquitin carboxyl-terminal hydrolase 1 (Homo sapiens) (UniProt O94782); assay: Inhibitors of USP1/UAF1: Pilot qHTS (AID 504865);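 also: rhodamine fluorescence freed from ubiquitin-rhodamine substrate followed over time; top concentration of the series differs between compounds; nearly all actives have a fitted effect of over 35% in size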
Procedure, shortened: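 USP1/UAF1 complex (1nM) preincubated with compound 15 min at room temperature, then Ub-Rho substrate (150nM final) added. Fluorescence read kinetically at 480/540 nm, 6 reads every 60 seconds. Buffer: 50mM HEPES pH 7.8, 0.5mM EDTA, 0.1 mg/ml BSA, 1mM TCEP, 0.01% Tween-20.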

[10] = S16 Schwann cell viability assay (CellTiter-Glo assay) (AID 624031);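 also: cellular ATP luminescence as a viability measure; nearly all actives have a fitted effect of over 70% in size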
Procedure, shortened: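 Native S16 rat Schwann cells, 500-750 cells/well in DMEM with 10% FBS, dosed with compound after overnight culture and incubated 24h at 37 degree Celsius/5% CO2. Viability by CellTiter-Glo luminescence; % activity normalized to no-cell wells and DMSO-treated cells.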

[11] = qHTS profiling for inhibitors of Plasmodium falciparum proliferation (AID 504749); also: nearly all actives have a fitted effect of over 60% in size; details: P. falciparum in erythrocytes, SYBR Green DNA, 72 h, at 12.8 µM (top of the series)
Procedure, shortened: (§1)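 SYBR Green fluorescence of parasite DNA, read after lysis and overnight dark incubation, measured growth over 72 h in erythrocyte culture at 0.3% parasitemia and 2.5% hematocrit. Data normalised to DMSO and 0.29 uM artemisinin, with plate-drift correction.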

AS120 = assay: as above; details: P. falciparum in erythrocytes, SYBR Green DNA, 72 h; series mostly up to 12.8 µM
Procedure, shortened: as §1

C2A = assay: as above; details: P. falciparum in erythrocytes, SYBR Green DNA, 72 h; series mostly up to 12.8 µM
Procedure, shortened: as §1

CP237 = assay: as above; details: P. falciparum in erythrocytes, SYBR Green DNA, 72 h; series mostly up to 12.8 µM
Procedure, shortened: as §1

CP238 = assay: as above; details: P. falciparum in erythrocytes, SYBR Green DNA, 72 h; series mostly up to 12.8 µM
Procedure, shortened: as §1

CP252 = assay: as above; details: P. falciparum in erythrocytes, SYBR Green DNA, 72 h; series mostly up to 12.8 µM
Procedure, shortened: as §1

FAB9 = assay: as above; details: P. falciparum in erythrocytes, SYBR Green DNA, 72 h; series mostly up to 12.8 µM
Procedure, shortened: as §1

HB3 = assay: as above; details: P. falciparum in erythrocytes, SYBR Green DNA, 72 h; series mostly up to 12.8 µM
Procedure, shortened: as §1

JCK = assay: as above; details: P. falciparum in erythrocytes, SYBR Green DNA, 72 h; series mostly up to 12.8 µM
Procedure, shortened: as §1

PAD = assay: as above; details: P. falciparum in erythrocytes, SYBR Green DNA, 72 h; series mostly up to 12.8 µM
Procedure, shortened: as §1

[12] = measured here: cell count channel max response
[13] = measured here: lipid channel max response

Glucocorticoid receptor (Homo sapiens), sequence (P04150 whole entry, looked up, the tested form may be a part): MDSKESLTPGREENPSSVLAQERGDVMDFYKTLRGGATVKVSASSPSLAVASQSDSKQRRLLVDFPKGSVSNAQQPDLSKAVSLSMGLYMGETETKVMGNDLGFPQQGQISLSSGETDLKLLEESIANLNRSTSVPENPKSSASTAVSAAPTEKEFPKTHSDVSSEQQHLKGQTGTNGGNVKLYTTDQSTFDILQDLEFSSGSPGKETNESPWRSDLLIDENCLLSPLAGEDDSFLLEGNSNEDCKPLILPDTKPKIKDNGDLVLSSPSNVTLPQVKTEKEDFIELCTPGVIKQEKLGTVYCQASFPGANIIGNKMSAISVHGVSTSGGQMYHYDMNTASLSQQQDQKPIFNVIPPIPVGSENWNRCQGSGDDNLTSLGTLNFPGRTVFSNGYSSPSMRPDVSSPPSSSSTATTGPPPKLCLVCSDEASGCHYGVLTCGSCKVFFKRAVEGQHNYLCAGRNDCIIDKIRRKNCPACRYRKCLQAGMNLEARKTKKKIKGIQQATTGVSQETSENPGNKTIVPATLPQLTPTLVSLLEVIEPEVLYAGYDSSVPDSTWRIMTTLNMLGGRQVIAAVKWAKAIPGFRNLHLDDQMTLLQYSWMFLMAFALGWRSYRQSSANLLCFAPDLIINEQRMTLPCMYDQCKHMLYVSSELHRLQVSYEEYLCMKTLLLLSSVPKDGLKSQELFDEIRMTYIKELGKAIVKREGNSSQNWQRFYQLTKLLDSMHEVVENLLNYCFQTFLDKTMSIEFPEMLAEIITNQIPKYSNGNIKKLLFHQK
3',5'-cyclic-AMP phosphodiesterase 4B (Homo sapiens), sequence (Q07343 whole entry, looked up): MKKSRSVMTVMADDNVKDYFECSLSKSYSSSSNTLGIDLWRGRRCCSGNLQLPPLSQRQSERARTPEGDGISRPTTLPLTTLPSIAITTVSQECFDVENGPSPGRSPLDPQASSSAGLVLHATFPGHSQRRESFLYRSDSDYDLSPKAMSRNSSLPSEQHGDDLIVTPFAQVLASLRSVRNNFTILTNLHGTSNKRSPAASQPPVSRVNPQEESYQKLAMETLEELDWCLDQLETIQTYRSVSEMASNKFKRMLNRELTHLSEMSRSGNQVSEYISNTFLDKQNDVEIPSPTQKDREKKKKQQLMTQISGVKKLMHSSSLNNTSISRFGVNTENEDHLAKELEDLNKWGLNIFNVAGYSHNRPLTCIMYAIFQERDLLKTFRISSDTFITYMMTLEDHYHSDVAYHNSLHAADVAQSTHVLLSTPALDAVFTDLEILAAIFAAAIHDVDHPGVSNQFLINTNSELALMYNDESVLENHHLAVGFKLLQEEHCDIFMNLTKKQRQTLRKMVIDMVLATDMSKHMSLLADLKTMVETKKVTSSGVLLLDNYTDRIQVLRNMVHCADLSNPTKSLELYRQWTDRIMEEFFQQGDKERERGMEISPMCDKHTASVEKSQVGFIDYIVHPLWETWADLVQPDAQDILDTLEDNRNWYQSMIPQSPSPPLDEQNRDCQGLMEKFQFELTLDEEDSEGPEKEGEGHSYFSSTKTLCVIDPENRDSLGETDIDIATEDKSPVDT
Ubiquitin carboxyl-terminal hydrolase 1 (Homo sapiens), sequence (O94782 whole entry, looked up): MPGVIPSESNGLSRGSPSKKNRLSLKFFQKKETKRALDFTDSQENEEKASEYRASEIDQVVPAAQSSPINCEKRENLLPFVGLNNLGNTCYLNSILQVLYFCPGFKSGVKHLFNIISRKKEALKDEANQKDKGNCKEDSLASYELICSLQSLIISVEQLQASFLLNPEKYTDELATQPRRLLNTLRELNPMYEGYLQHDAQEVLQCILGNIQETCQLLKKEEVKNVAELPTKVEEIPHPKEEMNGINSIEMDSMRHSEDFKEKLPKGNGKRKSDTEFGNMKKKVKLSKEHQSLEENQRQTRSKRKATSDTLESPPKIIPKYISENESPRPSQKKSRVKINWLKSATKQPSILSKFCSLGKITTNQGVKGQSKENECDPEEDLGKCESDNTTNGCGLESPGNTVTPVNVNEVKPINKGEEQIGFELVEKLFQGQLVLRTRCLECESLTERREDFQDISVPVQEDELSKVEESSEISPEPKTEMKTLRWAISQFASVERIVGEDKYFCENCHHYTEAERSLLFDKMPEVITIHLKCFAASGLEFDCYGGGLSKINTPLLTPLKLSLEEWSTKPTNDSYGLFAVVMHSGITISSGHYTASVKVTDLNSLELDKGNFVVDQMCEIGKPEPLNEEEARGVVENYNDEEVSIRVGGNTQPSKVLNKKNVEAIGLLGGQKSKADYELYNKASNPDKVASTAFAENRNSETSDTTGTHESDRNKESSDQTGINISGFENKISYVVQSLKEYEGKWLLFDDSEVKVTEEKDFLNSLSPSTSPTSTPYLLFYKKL

SMILES: COc1ccc2nccc(C(=O)O)c2c1
- outcome [1]: inactive
- activity change, negative = inhibition [2]: -15.8% (inactive)
- outcome [3]: inactive
- Potency [4]: > 20.6 µM (inactive)
- Potency [5]: > 20.6 µM (inactive)
- Potency [6]: inactive
- outcome [7]: inactive
- activity change, negative = inhibition [8]: 2.98% (inactive)
- max response [8, 12]: -10.5%
- max response [8, 13]: -9.32%

SMILES: C[C@@H]1C[C@H]2[C@@H]3C[C@H](F)C4=CC(=O)C=C[C@@]4(C)[C@]3(F)[C@H](O)C[C@]2(C)[C@@]1(O)C(=O)CO
- outcome [1]: inactive
- activity change, negative = inhibition [2]: 2.6% (inactive)
- outcome [3]: inactive
- Potency [6]: inactive
- activity change, negative = inhibition [8]: -2.8% (inactive)
- max response [8, 12]: 0.642%
- max response [8, 13]: -3.99%
- Potency [9]: inactive
- outcome [10]: inactive
- activity, negative = inhibition ([11]; parasite line A): 7.34% (inactive)
- activity, negative = inhibition ([11]; parasite line B): -3.91% (inactive)
- Potency (AS120): inactive
- Potency (C2A): inactive
- Potency (CP237): inactive
- Potency (CP238): inactive
- Potency (CP252): inactive
- Potency (FAB9): inactive
- Potency (HB3): inactive
- Potency (JCK): inactive
- Potency (PAD): inactive

SMILES: CO[C@H]1C=CO[C@]2(C)Oc3c(C)c(O)c4c(O)c(c5c(c4c3C2=O)NC2(CCN(CC(C)C)CC2)N=5)=NC(=O)C(C)=CC=C[C@@H](C)[C@@H](O)[C@@H](C)[C@@H](O)[C@@H](C)[C@@H](OC(C)=O)[C@@H]1C
- outcome [1]: inactive
- activity change, negative = inhibition [2]: -15% (inactive)
- outcome [3]: inactive
- Potency [4]: > 20.6 µM (inactive)
- Potency [5]: > 20.6 µM (inactive)
- outcome [7]: inactive
- activity change, negative = inhibition [8]: -0.285% (inactive)
- max response [8, 12]: -3.75%
- max response [8, 13]: -1.31%
